Several values for one entry are separate records, joined by “and”; a condition that tells them apart may be missing. Equal entries are not always repeated. Results filed as inconclusive are left out. Activity calls are given as the source filed them. Unless noted, calls come from the whole dose curve; as a rule, active = well fitted curve in the direction sought with a large enough effect; inconclusive = small, poorly fitted or top-dose-only effect, or another doubt; inactive = no such curve, though single readings can be large; an effect the other way counts as inactive or inconclusive.
How the values were obtained:
[1] = AP1 Signaling Pathway (AID 357; active = well fitted curve in either direction with a large enough effect, not every such curve was filed as active;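 note: ME-180 reporter cells stimulated with EGF at its EC50 level; % is set by controls: 0 for no effect and ±100 for the full control effect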); conditions: ME-180 AP-1-bla reporter, EGF-induced, beta-lactamase ratio, 5 h
Procedure, shortened: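 Beta-lactamase reporter under AP-1 response element, ME-180 background. Stimulus: EC50 EGF. Compound exposure 5 h, 37 °C. Detection: CCF4, 2.5 h RT, 460/530 nm. Values: AC50 from titration.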

[2] = target: Cytochrome P450 1A2 (Homo sapiens) (UniProt P05177); test: p450-cyp1a2 (AID 410; calls by dose curve;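 note: -100% = full effect of reference inhibitor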); conditions: recombinant CYP1A2, luciferin-ME demethylation, luminescence; series mostly up to 57 µM
Procedure, shortened: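 Luminescent demethylation readout: Luciferin-ME (100uM, equal to Km) turned over by 20nM CYP1A2 for 60 min at room temperature after NADPH regeneration addition, following 10 min compound preincubation. Normalization used 57 uM furafylline as full inhibition.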

[3] = NFAT Signaling Pathway (AID 444; active = well fitted curve in either direction with a large enough effect, not every such curve was filed as active;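 note: carbachol stimulus at about its EC50 of 1 µM final; % is set by controls: 0 for no effect and ±100 for the full control effect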); conditions: Jurkat NFAT-bla M1, carbachol, beta-lactamase ratio, 5 h
Procedure, shortened: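 Jurkat cells carrying an NFAT-driven β-lactamase reporter and co-transfected muscarinic M1 receptor were treated with compound plus carbachol (1 uM final, an EC50 level) for 5 h at 37 °C. CCF4 loading followed for 1 h at RT; 460/530 nm ratio gave %activity.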

[4] = Stat Signaling Pathway (AID 446; active = well fitted curve in either direction with a large enough effect, not every such curve was filed as active;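 note: ME-180 cervical cancer cells given 40 pM IL-6 alongside compound; SIE-controlled beta-lactamase reporter measured as 460/530 nm FRET emission ratio; % is set by controls: 0 for no effect and ±100 for the full control effect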); conditions: ME-180 (cervical carcinoma) SIE beta-lactamase reporter, IL-6 stimulated, 5 h
Procedure, shortened: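 FRET read-out (405 nm excitation, 460/530 nm emission) of a beta-lactamase reporter under a STAT-inducible element in ME-180 cervical carcinoma cells. Cells with compound receive 40 pM IL-6 for 5 h. Values are normalised to AC90 stimulation and AC90 JAK-inhibitor controls.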

[5] = target: Glucocorticoid receptor (Homo sapiens) (UniProt P04150); test: GR-GFP Redistribution (AID 450;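 active = compounds whose dose series gives a full or clear partial fitted curve of increased nuclear translocation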; note: potency is the fitted concentration of half-maximal effect); conditions: U2OS GR-GFP nuclear translocation, laser cytometry, 2 h
[6] = target: Glucocorticoid receptor (Homo sapiens) (UniProt P04150); test: GR-EFC Redistribution (AID 451; calls by dose curve; note: potency is the fitted concentration of half-maximal effect); conditions: CHO-K1 GR-EFC translocation, beta-gal luminescence, 2 h
Procedure, shortened: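 CHO-K1 cells stably expressing nuclear-localized β-gal enzyme acceptor and GR fused C-terminally to the enzyme donor fragment; ligand-driven nuclear translocation restores β-gal by complementation. Compounds titrated up to 46 uM final, 2 h at 37 °C; luminescence read.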

[7] = target: Mitogen-activated protein kinase 10 (Mus musculus) (UniProt Q61831); test: JNK3 AlphaScreen Assay (AID 530; active = well fitted curve in either direction with a large enough effect, not every such curve was filed as active;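 note: kinase came from lysate of stimulated human HepG2 cells; signal reports phosphorylation of biotinylated GST-cJun 1-79 at Ser73 with 10 µM ATP; % is set by controls: 0 for no effect and ±100 for the full control effect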); conditions: JNK3 lysate, c-Jun phosphorylation; series mostly up to 57.1 µM
Procedure, shortened: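 Phosphorylation of biotinylated GST-cJun(1-79) at Ser73 is measured by AlphaScreen proximity luminescence. Enzyme is JNK3 in HepG2 lysates activated with interleukin-1beta and tumor necrosis factor alpha; ATP is 10 uM final.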

[8] = target: 3',5'-cyclic-AMP phosphodiesterase 4B (Homo sapiens) (UniProt Q07343); test: qHTS Assay for Inhibitors of PDE-IV (AID 607; active = well fitted activation curve with a large enough effect in the main read-out, with a control signal flat, not every such curve was filed as active; note: % of control where 0% means no effect); conditions: HEK293 ACTOne CNG channel cells, membrane potential fluorescence; series mostly up to 22.9 µM
Procedure, shortened: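 Cell-based read-out of cAMP via a modified cyclic nucleotide-gated channel and membrane potential dye (535/590 nm) in HEK293 cells expressing PDE4 endogenously. Compounds tested up to 22.9 uM final; 100 uM RO 20-1724 reference.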

[9] = qHTS Assay for Lipid Storage Modulators (AID 1519; calls by dose curve); conditions: Drosophila S3 cells, BODIPY lipid droplet/cell ratio, laser cytometry, cells loaded with oleic acid; for activity change, negative = inhibition: at 25.7 µM (top of the series)
Procedure, shortened: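 Cells seeded at 5,000 per well were treated with compounds over a concentration series and loaded with oleic acid (400 uM, as added). Lipid droplet fluorescence (488 nm excitation, 500-530 nm channel) was read by laser-scanning cytometry and normalized to 20 uM Triacsin C.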

[10] = target: ATP-dependent 6-phosphofructokinase (Trypanosoma brucei brucei) (UniProt O15648); test: qHTS Assay to Find Inhibitors of T. brucei phosphofructokinase: hit validation (AID 492961); conditions: T. brucei PFK, ADP-Glo luminescence; series mostly up to 24.3 µM
Procedure, shortened: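 PFK 1.25 nM, F6P 0.5 mM, ATP 0.1 mM, MgCl2 5 mM, 0.1 M TEA pH 8.0, Tween20 0.01%, BSA 0.1%; 45 min RT. ADP-Glo two-step detection, luminescence. qHTS titration; curve fitting with curve-class categorization.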

[11] = target: Ubiquitin carboxyl-terminal hydrolase 1 (Homo sapiens) (UniProt O94782); test: Inhibitors of USP1/UAF1: Pilot qHTS (AID 504865); conditions: purified USP1/UAF1, Ub-rhodamine cleavage fluorescence; series mostly up to 54.9 µM;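 note: rhodamine fluorescence freed from ubiquitin-rhodamine substrate followed over time; top concentration of the series differs between compounds; % is set by controls: 0 for no effect and ±100 for the full control effect; nearly all actives have a fitted effect of over 35% in size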
Procedure, shortened: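 Enzyme-free wells gave the negative control, while test wells held 1nM USP1/UAF1 preincubated with compound for 15 min at room temperature. Ub-Rho at 150nM final started the reaction, and fluorescence at 480/540 nm was recorded kinetically.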

[12] = target: Luciferin 4-monooxygenase (Photinus pyralis) (UniProt P08659); test: Biochemical firefly luciferase enzyme assay for NPC (AID 624030);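 note: purified P. pyralis luciferase at 10 nM with luciferin and ATP substrate; 0% = DMSO and -100% = full luciferase inhibition by PTC124 control; nearly all actives have a fitted effect of over 70% in size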; conditions: purified P. pyralis luciferase, luminescence, 5 min; series mostly up to 58.6 µM
Procedure, shortened: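 Counter-screen for direct inhibition of the luciferase enzyme by approved-drug library compounds, run at 10 nM enzyme in 50 mM Tris acetate (final). Luminescence was read within 5 min of enzyme-buffer addition and normalized to PTC124 versus DMSO (0%).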

[13] = qHTS profiling for inhibitors of Plasmodium falciparum proliferation (AID 504749);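 note: 0% = DMSO vehicle and full inhibition = artemisinin control; nearly all actives have a fitted effect of over 60% in size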; conditions: P. falciparum in erythrocytes, SYBR Green DNA, 72 h
Procedure, shortened: (§1)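 Quantitative HTS: compounds pinned into medium, infected erythrocytes added (0.3% parasitemia, 2.5% hematocrit), 72 h culture at 37 C under 5% CO2. Saponin/Triton lysis with SYBR Green I, overnight RT, then fluorescence read.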

[14] = tested on: CP238; test: as above; conditions: P. falciparum in erythrocytes, SYBR Green DNA, 72 h; series mostly up to 12.8 µM
Procedure, shortened: as §1

[15] = tested on: CP262; test: as above; conditions: P. falciparum in erythrocytes, SYBR Green DNA, 72 h; series mostly up to 12.8 µM
Procedure, shortened: as §1

[16] = tested on: CP325; test: as above; conditions: P. falciparum in erythrocytes, SYBR Green DNA, 72 h; series mostly up to 12.8 µM
Procedure, shortened: as §1

[17] = tested on: ECU; test: as above; conditions: P. falciparum in erythrocytes, SYBR Green DNA, 72 h; series mostly up to 12.8 µM
Procedure, shortened: as §1

[18] = tested on: FAB9; test: as above; conditions: P. falciparum in erythrocytes, SYBR Green DNA, 72 h; series mostly up to 12.8 µM
Procedure, shortened: as §1

[19] = tested on: HB3; test: as above; conditions: P. falciparum in erythrocytes, SYBR Green DNA, 72 h; series mostly up to 12.8 µM
Procedure, shortened: as §1

[20] = tested on: JCK; test: as above; conditions: P. falciparum in erythrocytes, SYBR Green DNA, 72 h; series mostly up to 12.8 µM
Procedure, shortened: as §1

[21] = at 7.69 µM (top of the series) unless noted
[22] = measured here: cell count channel max response
[23] = measured here: lipid channel max response
[24] = at 12.8 µM (top of the series), parasite line A
[25] = at 12.8 µM (top of the series), parasite line B

Chain of Glucocorticoid receptor (Homo sapiens) (P04150 whole entry, looked up, the tested form may be a part): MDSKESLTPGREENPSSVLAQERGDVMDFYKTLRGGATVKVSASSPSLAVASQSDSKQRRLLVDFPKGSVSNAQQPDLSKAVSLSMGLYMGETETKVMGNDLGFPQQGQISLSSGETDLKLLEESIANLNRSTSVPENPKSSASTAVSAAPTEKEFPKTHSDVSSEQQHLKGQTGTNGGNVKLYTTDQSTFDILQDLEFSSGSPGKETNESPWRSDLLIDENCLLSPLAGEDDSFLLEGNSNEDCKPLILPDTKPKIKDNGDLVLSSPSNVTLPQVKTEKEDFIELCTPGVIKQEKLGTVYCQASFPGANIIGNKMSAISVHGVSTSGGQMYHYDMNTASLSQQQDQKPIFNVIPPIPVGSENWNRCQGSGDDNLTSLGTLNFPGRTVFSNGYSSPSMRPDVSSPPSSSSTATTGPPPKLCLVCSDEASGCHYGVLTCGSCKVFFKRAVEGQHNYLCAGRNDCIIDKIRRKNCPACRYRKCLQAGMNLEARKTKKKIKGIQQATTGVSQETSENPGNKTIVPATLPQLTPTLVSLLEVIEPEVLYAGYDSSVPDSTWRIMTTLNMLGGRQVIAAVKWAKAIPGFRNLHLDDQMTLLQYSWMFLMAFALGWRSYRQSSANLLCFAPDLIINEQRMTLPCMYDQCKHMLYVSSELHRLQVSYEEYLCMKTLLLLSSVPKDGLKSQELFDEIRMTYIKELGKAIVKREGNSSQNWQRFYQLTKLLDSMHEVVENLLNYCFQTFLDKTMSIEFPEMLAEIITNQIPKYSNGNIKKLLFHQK
Chain of ATP-dependent 6-phosphofructokinase (Trypanosoma brucei brucei) (O15648 whole entry, looked up): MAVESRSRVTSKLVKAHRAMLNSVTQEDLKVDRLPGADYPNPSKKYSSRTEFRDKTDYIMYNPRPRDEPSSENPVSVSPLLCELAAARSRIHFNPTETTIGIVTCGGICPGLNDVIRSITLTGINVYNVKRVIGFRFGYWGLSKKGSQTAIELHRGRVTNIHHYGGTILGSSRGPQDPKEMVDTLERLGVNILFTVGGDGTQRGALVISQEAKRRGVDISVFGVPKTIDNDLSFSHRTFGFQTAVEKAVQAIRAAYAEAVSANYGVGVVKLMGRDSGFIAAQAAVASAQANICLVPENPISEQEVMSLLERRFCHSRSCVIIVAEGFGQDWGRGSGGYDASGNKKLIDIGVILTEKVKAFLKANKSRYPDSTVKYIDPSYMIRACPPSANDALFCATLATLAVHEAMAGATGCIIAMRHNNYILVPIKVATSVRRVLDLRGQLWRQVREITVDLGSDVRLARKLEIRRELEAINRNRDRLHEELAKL
Chain of Cytochrome P450 1A2 (Homo sapiens) (P05177 whole entry, looked up): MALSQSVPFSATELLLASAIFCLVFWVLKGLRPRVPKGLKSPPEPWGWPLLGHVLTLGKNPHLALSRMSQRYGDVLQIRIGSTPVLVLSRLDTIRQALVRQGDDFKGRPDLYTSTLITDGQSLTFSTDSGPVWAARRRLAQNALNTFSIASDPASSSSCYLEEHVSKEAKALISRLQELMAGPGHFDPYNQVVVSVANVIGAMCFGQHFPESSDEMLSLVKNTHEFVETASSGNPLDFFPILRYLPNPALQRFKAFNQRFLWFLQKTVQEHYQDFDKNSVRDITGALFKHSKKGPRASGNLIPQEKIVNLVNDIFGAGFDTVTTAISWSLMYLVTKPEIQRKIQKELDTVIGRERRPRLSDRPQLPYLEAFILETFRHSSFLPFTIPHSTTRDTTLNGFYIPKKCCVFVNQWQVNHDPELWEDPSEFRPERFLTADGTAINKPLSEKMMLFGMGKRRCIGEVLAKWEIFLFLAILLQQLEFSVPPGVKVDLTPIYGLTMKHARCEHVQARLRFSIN
Chain of Ubiquitin carboxyl-terminal hydrolase 1 (Homo sapiens) (O94782 whole entry, looked up): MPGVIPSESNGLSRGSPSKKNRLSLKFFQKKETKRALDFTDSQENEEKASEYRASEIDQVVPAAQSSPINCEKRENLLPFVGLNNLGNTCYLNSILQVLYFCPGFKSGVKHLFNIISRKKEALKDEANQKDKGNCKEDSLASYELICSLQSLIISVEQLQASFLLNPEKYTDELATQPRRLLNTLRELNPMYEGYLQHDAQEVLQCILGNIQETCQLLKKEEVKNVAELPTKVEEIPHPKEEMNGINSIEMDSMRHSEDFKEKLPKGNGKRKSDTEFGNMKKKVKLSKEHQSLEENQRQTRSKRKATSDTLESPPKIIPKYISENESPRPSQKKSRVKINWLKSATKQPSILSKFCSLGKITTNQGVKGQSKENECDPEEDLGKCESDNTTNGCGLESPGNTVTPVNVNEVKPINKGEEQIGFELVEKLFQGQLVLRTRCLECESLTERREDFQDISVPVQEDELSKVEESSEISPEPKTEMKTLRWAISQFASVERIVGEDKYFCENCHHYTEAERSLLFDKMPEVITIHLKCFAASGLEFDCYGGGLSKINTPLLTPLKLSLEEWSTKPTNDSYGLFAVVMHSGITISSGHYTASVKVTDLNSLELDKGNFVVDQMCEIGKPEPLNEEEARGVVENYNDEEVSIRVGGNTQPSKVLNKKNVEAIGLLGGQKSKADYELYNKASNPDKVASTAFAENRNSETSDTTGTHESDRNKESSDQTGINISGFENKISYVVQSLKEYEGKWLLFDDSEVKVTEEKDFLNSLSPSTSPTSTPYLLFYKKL
Chain of 3',5'-cyclic-AMP phosphodiesterase 4B (Homo sapiens) (Q07343 whole entry, looked up): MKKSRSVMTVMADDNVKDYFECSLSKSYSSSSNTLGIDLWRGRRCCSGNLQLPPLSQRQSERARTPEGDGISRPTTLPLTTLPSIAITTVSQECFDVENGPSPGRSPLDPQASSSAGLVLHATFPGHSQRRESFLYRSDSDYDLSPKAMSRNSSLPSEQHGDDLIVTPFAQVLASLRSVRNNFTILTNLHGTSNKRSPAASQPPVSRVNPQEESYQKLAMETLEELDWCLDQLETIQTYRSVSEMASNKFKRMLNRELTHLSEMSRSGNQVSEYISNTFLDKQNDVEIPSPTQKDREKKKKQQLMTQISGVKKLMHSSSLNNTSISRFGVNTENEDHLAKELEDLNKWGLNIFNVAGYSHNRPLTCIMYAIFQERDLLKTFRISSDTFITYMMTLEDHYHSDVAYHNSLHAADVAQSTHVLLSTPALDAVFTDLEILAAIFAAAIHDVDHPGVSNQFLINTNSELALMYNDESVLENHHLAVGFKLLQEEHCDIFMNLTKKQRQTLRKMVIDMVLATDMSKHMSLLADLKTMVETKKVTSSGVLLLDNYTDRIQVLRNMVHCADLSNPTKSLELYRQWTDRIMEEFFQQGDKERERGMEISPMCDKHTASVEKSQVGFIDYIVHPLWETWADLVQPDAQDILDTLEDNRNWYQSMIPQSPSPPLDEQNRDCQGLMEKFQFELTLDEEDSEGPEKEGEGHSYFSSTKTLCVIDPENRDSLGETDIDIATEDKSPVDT
Chain of Luciferin 4-monooxygenase (Photinus pyralis) (P08659 whole entry, looked up): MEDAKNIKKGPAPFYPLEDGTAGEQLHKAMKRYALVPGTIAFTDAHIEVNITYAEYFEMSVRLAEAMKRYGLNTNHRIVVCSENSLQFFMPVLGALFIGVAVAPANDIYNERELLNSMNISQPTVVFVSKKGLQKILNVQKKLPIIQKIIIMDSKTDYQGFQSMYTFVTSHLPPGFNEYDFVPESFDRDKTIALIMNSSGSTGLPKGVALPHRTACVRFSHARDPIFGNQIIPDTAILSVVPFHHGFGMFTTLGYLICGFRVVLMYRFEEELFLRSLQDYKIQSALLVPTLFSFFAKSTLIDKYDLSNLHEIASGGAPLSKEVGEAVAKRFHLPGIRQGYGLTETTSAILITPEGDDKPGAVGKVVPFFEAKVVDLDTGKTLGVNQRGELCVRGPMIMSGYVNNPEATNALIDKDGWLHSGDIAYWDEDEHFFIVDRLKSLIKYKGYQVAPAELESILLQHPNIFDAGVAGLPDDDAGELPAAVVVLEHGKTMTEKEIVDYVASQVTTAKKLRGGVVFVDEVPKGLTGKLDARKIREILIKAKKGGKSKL

C[C@H](NCCc1ccc(O)cc1)[C@@H](O)c1ccc(O)cc1
-0.183%: max response [9, 22]
-0.394%: max response [9, 23]
inactive: activity change, negative = inhibition ([1]; at 17.2 µM (top of the series)) -5.73% | activity change, negative = inhibition ([1]; at 38 µM (top of the series)) 12.1% | Potency [2] | activity change, negative = inhibition [3, 21] -28.4% [at 17.2 µM] | activity, negative = inhibition [4, 21] 13.1% [at 17.2 µM] | Potency [5] > 46 µM and > 20.6 µM | Potency [6] > 46 µM and > 20.6 µM | Potency [7] | Potency [8] | activity change, negative = inhibition [9] -0.451% | outcome [10] | Potency [11] | outcome [12] | activity, negative = inhibition ([13]; at 28.7 µM (top of the series), parasite line A) 3.98% | activity, negative = inhibition ([13]; at 28.7 µM (top of the series), parasite line B) 6.27% | Potency [14] | Potency [15] | Potency [16] | Potency [17] | Potency [18] | Potency [19] | Potency [20]

CC1=C(C(=O)O)N2C(=O)[C@@H](NC(=O)[C@@H](N)c3ccccc3)[C@@H]2SC1
0.948%: max response [9, 22]
inactive: activity change, negative = inhibition ([1]; at 17.2 µM (top of the series)) 16.3% | activity change, negative = inhibition ([1]; at 38 µM (top of the series)) 11% | activity change, negative = inhibition ([3]; at 17.2 µM (top of the series)) -9.84% | activity change, negative = inhibition ([3]; at 38 µM (top of the series)) -0.753% | activity, negative = inhibition ([4]; at 17.2 µM (top of the series)) 10.2% | activity, negative = inhibition ([4]; at 38 µM (top of the series)) 30.7% | Potency [7] | Potency [8] | activity change, negative = inhibition [9] -1.09% | Potency [11]
-0.484%: max response [9, 23]

CC(C)(O/N=C(\C(=O)N[C@@H]1C(=O)N2C(C(=O)[O-])=C(C[n+]3ccccc3)CS[C@@H]12)c1csc(N)n1)C(=O)O
-1.74%: max response [9, 22]
inactive: activity change, negative = inhibition [1, 21] 8.59% [at 17.2 µM] | Potency [2] | activity change, negative = inhibition [3, 21] 7.85% [at 17.2 µM] | activity, negative = inhibition [4, 21] 7.45% [at 17.2 µM] | Potency [5] > 20.6 µM | Potency [6] > 20.6 µM | Potency [7] | Potency [8] | activity change, negative = inhibition [9] 0.159% | outcome [10] | Potency [11] | outcome [12] | activity, negative = inhibition [13, 24] 2.04% | activity, negative = inhibition [13, 25] -2.21% | Potency [14] | Potency [15] | Potency [16] | Potency [17] | Potency [18] | Potency [19] | Potency [20]
-1.95%: max response [9, 23]

CN(C)CCO[C@](C)(c1ccccc1)c1ccccn1
17.9%: max response [9, 23]
inactive: activity change, negative = inhibition ([1]; at 17.2 µM (top of the series)) 4.7% | activity change, negative = inhibition ([1]; at 38 µM (top of the series)) 3.93% | Potency [2] | activity, negative = inhibition ([4]; at 17.2 µM (top of the series)) -3.9% | activity, negative = inhibition ([4]; at 38 µM (top of the series)) 8.94% | Potency [7] | Potency [8] | activity change, negative = inhibition [9] 0.849% | Potency [11] | outcome [12]
16.6%: max response [9, 22]

CO[C@H]1C[C@@H](O[C@@H]2[C@H](C)[C@H](O[C@@H]3O[C@@H](C)C[C@@H](N(C)C)[C@@H]3O)[C@H](C)C[C@]3(CO3)C(=O)[C@H](C)[C@H](O)[C@H](C)[C@H](C)OC(=O)[C@@H]2C)O[C@@H](C)[C@H]1O
11.6%: max response [9, 23]
9.47%: max response [9, 22]
inactive: activity change, negative = inhibition [1, 21] 2.97% [at 17.2 µM] | Potency [2] | activity change, negative = inhibition [3, 21] 8.23% [at 17.2 µM] | activity, negative = inhibition [4, 21] -6.44% [at 17.2 µM] | Potency [5] > 20.6 µM | Potency [6] > 20.6 µM | Potency [7] | Potency [8] | activity change, negative = inhibition [9] 1.28% | outcome [10] | Potency [11] | outcome [12] | activity, negative = inhibition [13, 24] -15.5% | activity, negative = inhibition [13, 25] -11.7% | Potency [14] | Potency [15] | Potency [16] | Potency [17] | Potency [18] | Potency [19] | Potency [20]

— PubChem BioAssay (NCATS)
